# According to the supplement of paper PMC6555819:
# Key:
# Test in all cases: PBM binding z-score (relative to random genomic background probes); higher = stronger binding; sequences stand for … in GC…GCGATTGACAGCGTAGAATGAAGG
# [1] = tested on: FXR:RXRa (NR concentration 270 nM, RXRa partner concentration 90 nM)
# How it was run: (§1)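 On custom Agilent 4×180K arrays, double-stranded probes with 34-nt variable regions carried direct-repeat seeds, single-nucleotide variants, half-site ablations or random human genomic background. Ligand-free nuclear receptor dimers were applied for 1 h, and binding was read with antibodies against each partner (one per run). Binding z-scores come from regression-normalized fluorescence, with the random background probes as reference.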
# [2] = tested on: LXRa:RXRa (NR concentration 270 nM, RXRa partner concentration 90 nM)
# How it was run: as §1
# [3] = tested on: LXRa homodimer (NR concentration 270 nM)
# How it was run: as §1
# [4] = tested on: LXRb:RXRa (NR concentration 270 nM, RXRa partner concentration 90 nM)
# How it was run: as §1
# [5] = tested on: LXRb homodimer (NR concentration 270 nM)
# How it was run: as §1
# [6] = tested on: PPARa:RXRa (NR concentration 270 nM, RXRa partner concentration 90 nM)
# How it was run: as §1
# [7] = tested on: PPARg:RXRa (NR concentration 180 nM, RXRa partner concentration 90 nM)
# How it was run: as §1
# [8] = tested on: PPARg:RXRa 270nM:90nM, anti-RXR (NR concentration 270 nM, RXRa partner concentration 90 nM)
# How it was run: as §1
# [9] = tested on: PPARg:RXRa 30nM:10nM, anti-RXR (NR concentration 30 nM, RXRa partner concentration 10 nM)
# How it was run: as §1
# [10] = tested on: PPARg:RXRa 90nM:30nM, anti-RXR (NR concentration 90 nM, RXRa partner concentration 30 nM)
# How it was run: as §1
# [11] = tested on: PPARg:RXRa DBDmut IVT, anti-RXR (DBD mutation: RXRa K156A/R161A, NR concentration 270 nM, RXRa partner concentration 90 nM)
# How it was run: as §1
# [12] = tested on: PPARg:RXRa IVT, anti-PPARg (NR concentration 270 nM, RXRa partner concentration 90 nM)
# How it was run: as §1
# [13] = tested on: PPARg DBDmut:RXRa IVT, anti-PPARg (DBD mutation: PPARg1 K132A/R137A, NR concentration 270 nM, RXRa partner concentration 90 nM)
# How it was run: as §1
# [14] = tested on: PPARg DBDmut IVT, anti-PPARg (DBD mutation: PPARg1 K132A/R137A, NR concentration 270 nM)
# How it was run: as §1
# [15] = tested on: PPARg homodimer (NR concentration 180 nM)
# How it was run: as §1
# [16] = tested on: PXR:RXRa (NR concentration 270 nM, RXRa partner concentration 90 nM)
# How it was run: as §1
# [17] = tested on: PXR homodimer (NR concentration 270 nM)
# How it was run: as §1
# [18] = tested on: RARa:RXR (NR concentration 270 nM, RXRa partner concentration 90 nM)
# How it was run: as §1
# [19] = tested on: RARa homodimer (NR concentration 270 nM)
# How it was run: as §1
# [20] = tested on: RARb:RXRa (NR concentration 270 nM, RXRa partner concentration 90 nM)
# How it was run: as §1
Sequence,PBM binding z-score [1],PBM binding z-score [2],PBM binding z-score [3],PBM binding z-score [4],PBM binding z-score [5],PBM binding z-score [6],PBM binding z-score [7],PBM binding z-score [8],PBM binding z-score [9],PBM binding z-score [10],PBM binding z-score [11],PBM binding z-score [12],PBM binding z-score [13],PBM binding z-score [14],PBM binding z-score [15],PBM binding z-score [16],PBM binding z-score [17],PBM binding z-score [18],PBM binding z-score [19],PBM binding z-score [20]
TTACCAAGGTGAAGGTCGTTAATCCCTCTGTAGA,1.32,1.12,-0.236,1.22,-0.624,2.49,2.65,3.89,1.82,3.43,1.67,3.05,-0.743,-0.257,0.621,1.28,0.0227,1.65,-0.0474,1.98
GGAACGAGTGCAAGTTGATAGCAGAGTTTGATGG,-0.219,-0.282,-0.428,-0.496,-0.508,-0.279,0.107,-0.41,-0.349,-0.508,-0.142,-0.639,0.145,-0.69,-0.875,0.885,1.16,-0.297,-1.23,0.365
AGTCAAAGTTCGCTAGGTAACGTAAGATTCAGCT,0.102,0.248,-0.0137,0.158,-0.513,0.793,1.64,2.36,0.554,1.85,0.109,1.13,0.0923,0.244,0.129,0.563,0.141,0.661,0.175,2
ATAACAAGGTGATCGTGAGGTCGTTGATACTAAC,1.71,1.19,0.521,1.1,0.521,1.89,0.967,0.692,0.235,0.705,1.16,1.89,1.52,0.304,0.85,3.06,1.63,2.01,0.293,1.51
CCTCGGAGGACAACAGGAGGTCGGAGCTGCCAGA,-0.0236,-0.0275,-0.149,-0.236,-0.893,0.19,-0.122,-0.445,-0.792,-1.05,-0.0819,-0.232,-0.343,-1.52,-0.189,0.00803,-0.239,0.109,0.111,1.55
GCATATAGGTAATAAAAGGTGAAAGTCCGATTGT,1.12,4.97,0.418,1.97,-0.165,2.47,1.65,2.12,0.664,1.72,3.99,3.33,0.83,0.676,1.38,0.771,0.163,2.04,0.974,1.12
TCATATAGGTAAATGCTGGGTGAAAGTCCGATCT,1.03,1.11,0.288,0.818,0.924,1.38,0.836,2.2,3.63,3.26,4.13,2.63,0.471,0.976,1.04,0.606,0.456,0.833,1.19,0.495
CCTGCTAGGTCATGGTCAGCTGATCTACAGTATG,4.51,2.68,-0.139,2.21,-0.492,3.96,3.02,3.1,0.862,2.09,4.74,4.18,0.184,0.177,2.39,2.18,-0.463,2.89,-0.136,4.21
TGTCAAAGTCCAAAGGTAACGTAAGTATCCACAC,-0.0292,0.605,-0.413,0.55,-0.353,1.61,2.27,2.93,1.07,2.43,-0.118,1.79,0.417,1.16,0.272,0.511,-0.0654,0.938,0.285,1.93
ATCTCTAGGTAAGACTCAGTTCAGTGAAGAACGC,0.226,0.477,0.614,0.261,1.05,0.0408,-0.0322,0.385,0.412,0.159,1.86,0.996,1.18,1.16,1.11,1.04,1.31,0.197,0.948,0.386
CGAACCAGGTCATTGACAGGACAGTGAATAGTAA,5.53,3.65,0.747,2.7,0.324,4.37,4.46,4.07,0.956,2.96,4.92,5.01,0.122,0.405,1.32,2.53,0.75,2.92,0.518,3.58
TCATATAGGTAAAAGCTAGGTGAAAGTCCGATCT,0.543,0.688,-0.0379,0.557,-0.187,1.69,1,2.74,4,3.37,3.84,2.83,1.06,1.08,0.659,0.255,0.0441,1.01,0.436,0.407
CAAACTAGGTCAAAGGTCAAATTCGAGCCAACCA,8.57,7.2,6.34,7.43,4,7.66,14.1,11.5,12.7,14,8.73,9.36,7.2,6.6,8.4,7.16,1.57,8.86,3.32,5.62
CAAACTAGGTCAAGAGGTCAAAGTGCGCTTCCCG,7.08,6.47,5.76,5.71,2.04,6.59,10.2,8.63,7.04,8.54,8.41,8.51,1.86,0.825,5.5,6.13,2.6,7.48,2.21,5.47
GGAATGAGGGCAAAGTTGATAGCATCTGTCGACG,1.58,1.26,-0.314,1.11,-0.0126,4.51,7.74,7.45,6.47,8.36,5.52,4.71,1.48,0.0505,0.811,1.43,0.53,1.95,0.171,2.36
GTACCAAGGTGAATAGGTCGTTGGTGAGTAGGCG,0.874,0.844,-0.171,0.388,-0.834,2.25,1.17,1.93,0.116,1.13,1.63,2.76,-0.162,-0.965,0.877,0.626,-0.0296,1.9,-0.0597,2.1
AGTCAAAGTTCAGGACCAGGTAACGTAAAGCACG,4.33,3.63,1.19,1.72,0.134,3.32,4.94,4.9,2.16,4.19,-0.279,1.91,0.221,0.246,1.9,2.47,1.19,2.67,0.885,4.37
TAGCCTAGGTCACTCAGGGGCCAGTATAGAAAGC,3.32,2.18,-0.258,2,-0.123,3.18,2.64,2.29,0.26,1.24,1.65,3.3,0.795,0.141,1.5,1.73,-0.391,3.07,-0.348,3.99
CAAACTAGGTCACGGTCAAAGTCGGTTTGTGCCA,5.44,4.31,1.73,3.13,0.506,5.57,9.6,7.81,5.91,7.67,8.53,9.26,4.37,3.83,2.22,2.72,-0.218,3.68,0.991,4.81
TCTTGTAGATCAACAGGAGTTTAAGAAAGATCGA,-0.268,0.229,-0.339,-0.131,-0.759,0.604,0.0426,1.19,2.22,1.87,1.57,0.487,0.0985,0.197,-0.389,0.514,-0.0735,0.201,-0.584,0.0376
CCGACTGGGGCAAAGGTTACCCTACTCAGTACGA,1.55,1.36,0.204,1.69,-1.04,4.95,10.4,8.13,8.18,9.15,4.37,5.45,-0.494,-0.866,0.732,1.9,-0.0869,3.02,-0.235,2.1
CCGACTGGGTCAAGGTTACCATAACGCACAGCCA,3.19,2.1,0.079,2.21,-0.717,4.15,6.25,5.71,3.15,5.32,5.21,5.93,0.445,-0.0986,1.69,2.17,0.366,2.76,0.448,3.62
CCTCGGAGGACAGAAGCTCAGAGCTGTCCGCTTT,-0.605,-0.517,-0.873,-1.16,-0.889,-1.83,-0.876,-1.61,-1.52,-1.69,-0.36,-1.19,-1.19,-2.47,-1.01,-1.09,-1.12,-1.41,-0.553,0.0741
TCTATTAGTTGAAGGGCAACTGACGAGTCCGTTT,0.705,0.726,0.328,0.815,0.416,1.09,0.086,2.28,3.74,3.07,2.25,0.905,0.468,0.573,0.905,0.88,0.479,1.08,1.44,1.6
ATCGAAAGGTCGAGGTGACTATAGAGAAAGGGAA,4.61,3.47,0.0804,2.68,0.167,4.72,3.8,3.74,1.66,3.09,0.438,2.86,1.24,0.771,1.35,2.56,0.185,3.53,0.636,4.21
CCGATTAGGTTATGGGGCATTCAGGCAACGGTGA,0.472,0.574,-0.0892,0.58,-0.609,1.58,2.14,3.35,1.63,2.83,2.29,2.29,-0.258,-1.33,1.18,0.0495,-0.245,0.615,0.0747,1.37
AGAATGAGGTTATACGTAGATCAGGAAAGAAAGT,2.11,1.99,0.118,1.76,0.0606,3.08,2.02,1.97,0.878,1.47,4.05,2.36,1.21,0.76,0.606,1.23,0.488,1.71,0.559,1.37
ATATGTAGGTTATCGGGCCATTCAGTTTGCGCAT,0.607,1.03,0.565,0.95,0.458,3.22,5.22,4.45,1.98,3.76,7.31,6.82,2.32,3.56,1.89,0.605,1.06,0.558,1.09,1.08
CCTATTAGTAGACCATAAGGGCAACCGAAGCTCG,0.44,0.377,0.422,0.468,0.364,0.752,0.777,1.21,0.45,0.915,1.88,1.11,0.0545,0.0708,1.4,0.71,0.501,0.768,1.33,1.25
